Reference: PubChem BioAssay (NCI)
Where “and” joins values, the source holds several entries; their conditions need not be identical. Equal values may be shown once. The panel holds about 83,000 compounds, 20% with a hit somewhere; the sample as a whole holds those more often.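 A percent growth of 40 corresponds to 60% growth inhibition; 0 means no net growth; -100 means all cells died. Active threshold: below 10.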 Calls of active or inactive are those of the source.

What was measured:
Test in all cases: NCI-60 one-dose screen, 48 h (100 = growth as untreated, 0 = no growth, -100 = all killed)
Details in all cases: 10 µM unless noted
[1] = system: SK-MEL-2 melanoma
[2] = system: EKVX NSCLC
[3] = system: SN12C renal
[4] = system: UO-31 renal
[5] = system: TK-10 renal
[6] = system: ACHN renal
[7] = system: CAKI-1 renal
[8] = system: A498 renal
[9] = system: HL-60(TB) leukemia
[10] = system: CCRF-CEM leukemia
[11] = system: MOLT-4 leukemia
[12] = system: SR leukemia
[13] = system: RPMI-8226 leukemia
[14] = system: OVCAR-8 ovarian
[15] = system: OVCAR-5 ovarian
[16] = system: OVCAR-4 ovarian
[17] = system: SK-OV-3 ovarian
[18] = system: IGROV1 ovarian
[19] = system: OVCAR-3 ovarian
[20] = system: HS 578T breast

SMILES | growth [1] | growth [2] | growth [3] | growth [4] | growth [5] | growth [6] | growth [7] | growth [8] | growth [9] | growth [10] | growth [11] | growth [12] | growth [13] | growth [14] | growth [15] | growth [16] | growth [17] | growth [18] | growth [19] | growth [20]
COc1cc2c(cc1OC)[C@@H]1C(=O)c3ccc4c(c3O[C@@H]1CO2)C[C@H](C(C)C)O4 | 91% (inactive) | 26.7% (inactive) | 86.9% (inactive) | 46.1% (inactive) | 70.3% (inactive) | 59.3% (inactive) | 45.1% (inactive) | 86.8% (inactive) | 19% (inactive) | 42.6% (inactive) | 37% (inactive) | 9.36% (active) | -9.79% (active) | 54.7% (inactive) | 93.7% (inactive) | 42.3% (inactive) | 75.9% (inactive) | 81.6% (inactive) | 83.1% (inactive) | 115% (inactive)
C[C@]12CC[C@H]3[C@@H](CC=C4c5nc(N)sc5CC[C@@]43C)[C@@H]1CC[C@@H]2O | 98% (inactive) | 101% (inactive) | 93.8% (inactive) | 96.3% (inactive) | 102% (inactive) | 106% (inactive) | 91.7% (inactive) | 86% (inactive) | 87.8% (inactive) | 91.2% (inactive) | 103% (inactive) | 91.6% (inactive) | 103% (inactive) | 99.5% (inactive) | 107% (inactive) | 95.7% (inactive) | 103% (inactive) | 114% (inactive) | 99.6% (inactive) | 105% (inactive)
CC(C)CCC1C(=O)NC(=O)NC1=O | 81.8% (inactive) | 96.1% (inactive) | 96.3% (inactive) | 86.9% (inactive) | 84.5% (inactive) | 100% (inactive) | 102% (inactive) | 86.6% (inactive) | 99.7% (inactive) | 106% (inactive) | 99.1% (inactive) | 93.5% (inactive) | 113% (inactive) | 98.4% (inactive) | 107% (inactive) | 99.2% (inactive) | 88.2% (inactive) | 96% (inactive) | 101% (inactive) | –
O=[N+]([O-])c1ccc(OCc2ccc(S(=O)(=O)F)c(Cl)c2)c(Cl)c1 | 88.7% (inactive) | 112% (inactive) | 97.7% (inactive) | 70% (inactive) | 102% (inactive) | 92.7% (inactive) | 102% (inactive) | 95.6% (inactive) | 88.9% (inactive) | 87.9% (inactive) | 68.2% (inactive) | 87.5% (inactive) | 97.8% (inactive) | 105% (inactive) | 99% (inactive) | 102% (inactive) | 107% (inactive) | 100% (inactive) | 112% (inactive) | 95.4% (inactive)
COc1cc(-c2ccc(N)c(OC)c2)ccc1N | 118% (inactive) | 96% (inactive) | 104% (inactive) | 93.6% (inactive) | 107% (inactive) | 100% (inactive) | 92.5% (inactive) | 118% (inactive) | 118% (inactive) | 113% (inactive) | 173% (inactive) | 143% (inactive) | 96.5% (inactive) | 114% (inactive) | 94.4% (inactive) | 104% (inactive) | 105% (inactive) | 120% (inactive) | 104% (inactive) | 105% (inactive)
O=[N+]([O-])c1cc(Cl)c(Cl)c([N+](=O)[O-])c1Cl | 116% (inactive) | 122% (inactive) | 23.1% (inactive) | 5.47% (active) | 80.7% (inactive) | -30.1% (active) | -71.5% (active) | 108% (inactive) | 22.2% (inactive) | 15% (inactive) | 13.3% (inactive) | 11.2% (inactive) | 29.7% (inactive) | 38.9% (inactive) | 107% (inactive) | 29.3% (inactive) | 105% (inactive) | 28.9% (inactive) | 10% (inactive) | 106% (inactive)
C[C@@H]1C/C=C\C(=O)O[C@H](/C=C/C#C/C=C/C(C)(C)[C@@H](O)c2cccc(O)c2Br)[C@@H](C)/C=C/[C@H](C)C[C@H](OC(N)=O)C1 | 15.1% (inactive) | 22% (inactive) | 36.4% (inactive) | 3.1% (active) | 43.5% (inactive) | 35% (inactive) | 6.13% (active) | 41% (inactive) | 3.08% (active) | 25.7% (inactive) | 19.7% (inactive) | 5.45% (active) | 11.3% (inactive) | 20.3% (inactive) | 46.8% (inactive) | 50.3% (inactive) | 55.9% (inactive) | 48.6% (inactive) | 41.5% (inactive) | 54.8% (inactive)
N#CCc1ccc(CC#N)cc1 | 99.4% (inactive) | 97.7% (inactive) | 86.7% (inactive) | 89.8% (inactive) | 100% (inactive) | 103% (inactive) | 97.1% (inactive) | 78.8% (inactive) | 92.9% (inactive) | 100% (inactive) | 99.9% (inactive) | 97.9% (inactive) | 98.8% (inactive) | 104% (inactive) | 104% (inactive) | 119% (inactive) | 98.5% (inactive) | 109% (inactive) | 110% (inactive) | –
CO[C@H]1[C@H](O[C@@H]2C[C@@H]3C/C=C/C(=O)O[C@@H](CO)C[C@H](O)[C@@H]4C[C@H](C)[C@H](C/C=C\C=C\[C@H](C)C[C@H](C2)O3)O4)O[C@@H](C)[C@H](O)[C@H]1O | 68.8% (inactive) | 28.7% (inactive) | 62.6% (inactive) | 33.3% (inactive) | 32.2% (inactive) | 66.4% (inactive) | 61.6% (inactive) | 60.6% (inactive) | 33.2% (inactive) | 58.7% (inactive) | 43.8% (inactive) | 85.2% (inactive) | 28.1% (inactive) | 42.6% (inactive) | 71.2% (inactive) | 30.1% (inactive) | 54% (inactive) | 71% (inactive) | 60.2% (inactive) | –
CC[C@H](C)[C@H](NC(=O)C12CC(NC)(C1)C2)C(=O)N(C)[C@H](C[C@@H](OC(C)=O)c1nc(C(=O)N[C@@H](Cc2ccccc2)C[C@H](C)C(=O)OC)cs1)C(C)C | 36.7% (inactive) | 37.3% (inactive) | 47.2% (inactive) | 40.7% (inactive) | 48.5% (inactive) | 33.9% (inactive) | 91.2% (inactive) | -0.0952% (active) | -32.5% (active) | 1.27% (active) | 8.66% (active) | -2.59% (active) | 26.3% (inactive) | 17.5% (inactive) | 52.7% (inactive) | 50.3% (inactive) | 39.6% (inactive) | 29.7% (inactive) | -14.1% (active) | 39.2% (inactive)
Cc1cc[c-]cc1.Fc1c[c-]c(-c2ccccn2)c(F)c1.[Pt+2].c1ccc([PH+](c2ccccc2)c2ccccn2)cc1 | 71.8% (inactive) | 65.3% (inactive) | 52.1% (inactive) | 58.4% (inactive) | 75.9% (inactive) | 69% (inactive) | 54.7% (inactive) | 82.7% (inactive) | 38.2% (inactive) | 19.9% (inactive) | 26% (inactive) | 42.5% (inactive) | 15.9% (inactive) | 34% (inactive) | 63.9% (inactive) | 57.1% (inactive) | 91.7% (inactive) | 53.2% (inactive) | 46.1% (inactive) | 39.1% (inactive)
COC12CC3(C)C(C4=CC(=O)OC4)CCC3(O)C3CCC4=CC(=O)CCC4(CO1)C32 (configuration not stated) | 24.9% (inactive) | 103% (inactive) | 105% (inactive) | 80.7% (inactive) | 101% (inactive) | 96.8% (inactive) | 105% (inactive) | 120% (inactive) | 123% (inactive) | 116% (inactive) | 119% (inactive) | 117% (inactive) | 118% (inactive) | 99.9% (inactive) | 99.5% (inactive) | 105% (inactive) | 117% (inactive) | 98.6% (inactive) | 118% (inactive) | 103% (inactive)
O=C(O)C1C(C(=O)O)C2(Cl)C(Cl)=C(Cl)C1(Cl)C2(Cl)Cl (configuration not stated) | 108% (inactive) and 113% (inactive) | 90.4% (inactive) and 118% (inactive) | 103% (inactive) and 101% (inactive) | 73.1% (inactive) and 92.2% (inactive) | 116% (inactive) and 107% (inactive) | 99.9% (inactive) | 116% (inactive) | 102% (inactive) and 101% (inactive) | 95.1% (inactive) | 1.8% (active) and 114% (inactive) | 115% (inactive) and 106% (inactive) | 104% (inactive) and 118% (inactive) | 94% (inactive) and 115% (inactive) | 107% (inactive) and 101% (inactive) | 91.4% (inactive) and 108% (inactive) | 105% (inactive) and 110% (inactive) | 103% (inactive) and 107% (inactive) | 109% (inactive) and 118% (inactive) | 99.8% (inactive) and 112% (inactive) | 116% (inactive)
Cn1cc(-c2csc(-c3cn(CCCCN4CCOCC4)c4ccc(F)cc34)n2)c2cccnc21 | 78.7% (inactive) | 72.7% (inactive) | 72.2% (inactive) | 44.4% (inactive) | 75.4% (inactive) | 86.3% (inactive) | 76.1% (inactive) | 46.7% (inactive) | 76.2% (inactive) | -59.6% (active) | 46.7% (inactive) | 37% (inactive) | 49% (inactive) | 81.3% (inactive) | 79.5% (inactive) | 84.5% (inactive) | 84% (inactive) | 65.4% (inactive) | 90% (inactive) | 41.1% (inactive)
